Results with a measured potency or affinity are listed apart. Records with an inconclusive call do not appear. The source made the active and inactive calls. How the calls were made is not given here.
Key:
[1] = IGROV1 cell killing – plate reader, dry powder samples, PAX8 inhibitor project, dose response (AID 743043); conditions: IGROV1 ovarian cancer cell cytotoxicity; series mostly up to 50 µM;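 further: more negative means fewer viable cells or more cytotoxicity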
[2] = toxicity toward immortalized ovarian surface epithelium – cell-based, plate reader, dry powder samples, cytotoxicity control for PAX8 inhibitor project, dose response (AID 743045); conditions: IOSE-T80 ovarian epithelial cells; series mostly up to 50 µM;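 further: more negative values mean more cell killing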

O=C(N1CCCCC1)[C@@]1(CCS(=O)(=O)c2ccccc2)N=C(c2ccc(OCCCO)cc2)O[C@H]1c1ccccc1
outcome [1]: inactive | outcome [2]: inactive
